# According to the supplement of paper PMC11732987, “Enantioselective OTUD7B fragment discovery through chemoproteomics screening and high-throughput optimisation” (Communications Chemistry, 2025):
# Unmarked numbers belong to inactive results.
# What was measured:
# Experiment in all cases: log2 ratio of Biotin-Ahx-Ub-VS probe labelling (fragment/DMSO); higher = less target engagement (more negative = stronger competition), active = hit call of the paper (q ≤ 0.05, log2 ratio ≤ -1)
# Conditions in all cases: compound concentration: 200 uM; treatment time: 3 h
# [1] = biological target: T1, OTUD6B (UniProt Q8N6M0)
# T1 sequence (whole entry): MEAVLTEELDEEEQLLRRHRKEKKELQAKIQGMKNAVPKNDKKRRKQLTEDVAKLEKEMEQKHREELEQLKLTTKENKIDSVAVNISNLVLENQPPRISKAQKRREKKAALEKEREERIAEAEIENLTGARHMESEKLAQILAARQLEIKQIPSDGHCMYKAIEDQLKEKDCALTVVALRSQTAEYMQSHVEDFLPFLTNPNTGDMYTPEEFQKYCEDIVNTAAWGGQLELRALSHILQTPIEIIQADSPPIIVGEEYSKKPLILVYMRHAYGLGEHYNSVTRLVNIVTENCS
# How it was run: (§1)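 Lysate from HEK293T cells, 495 µg per sample in Tris/CHAPS/IGEPAL buffer with protease inhibitors, was treated for 3 h in triplicate with fragment at 200 µM or vehicle. Biotin-Ahx-Ub-VS was next added at 0.5 µM final for 1 h. The labelled DUBs were enriched with NeutrAvidin, digested with LysC and trypsin, and run by diaPASEF LC-MS/MS, with values given as average log2 fragment/vehicle ratios by unpaired t-test on global-median-normalised Spectronaut quantities of proteins with ≥2 unique peptides.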
# [2] = biological target: T2, OTUD7B (UniProt Q6GQQ9)
# T2 sequence (whole entry): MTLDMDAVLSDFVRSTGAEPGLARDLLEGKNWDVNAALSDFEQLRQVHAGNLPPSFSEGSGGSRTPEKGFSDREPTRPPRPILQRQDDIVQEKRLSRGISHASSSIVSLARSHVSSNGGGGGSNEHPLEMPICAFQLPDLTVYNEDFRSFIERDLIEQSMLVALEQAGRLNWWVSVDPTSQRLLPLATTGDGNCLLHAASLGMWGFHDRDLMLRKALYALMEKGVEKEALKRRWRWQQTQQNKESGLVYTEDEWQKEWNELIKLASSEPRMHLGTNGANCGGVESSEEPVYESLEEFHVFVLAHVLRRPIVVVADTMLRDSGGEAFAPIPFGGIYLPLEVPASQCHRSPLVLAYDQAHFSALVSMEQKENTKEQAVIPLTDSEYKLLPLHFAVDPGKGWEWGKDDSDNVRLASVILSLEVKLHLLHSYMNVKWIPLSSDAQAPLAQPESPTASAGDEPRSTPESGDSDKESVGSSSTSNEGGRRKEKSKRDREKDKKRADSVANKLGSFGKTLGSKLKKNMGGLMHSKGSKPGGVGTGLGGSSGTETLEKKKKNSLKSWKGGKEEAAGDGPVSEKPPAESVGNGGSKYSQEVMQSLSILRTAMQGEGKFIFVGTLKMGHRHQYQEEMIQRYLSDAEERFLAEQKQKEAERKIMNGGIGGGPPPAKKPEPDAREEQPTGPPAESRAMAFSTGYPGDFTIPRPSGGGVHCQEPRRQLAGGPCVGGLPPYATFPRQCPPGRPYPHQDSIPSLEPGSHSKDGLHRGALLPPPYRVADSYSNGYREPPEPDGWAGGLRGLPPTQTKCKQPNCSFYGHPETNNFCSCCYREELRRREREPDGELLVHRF
# How it was run: as §1
# [3] = biological target: PRPF8 (UniProt Q6P2Q9)
# How it was run: as §1
# [4] = biological target: T3, PSMD7 (UniProt P51665)
# T3 sequence (whole entry): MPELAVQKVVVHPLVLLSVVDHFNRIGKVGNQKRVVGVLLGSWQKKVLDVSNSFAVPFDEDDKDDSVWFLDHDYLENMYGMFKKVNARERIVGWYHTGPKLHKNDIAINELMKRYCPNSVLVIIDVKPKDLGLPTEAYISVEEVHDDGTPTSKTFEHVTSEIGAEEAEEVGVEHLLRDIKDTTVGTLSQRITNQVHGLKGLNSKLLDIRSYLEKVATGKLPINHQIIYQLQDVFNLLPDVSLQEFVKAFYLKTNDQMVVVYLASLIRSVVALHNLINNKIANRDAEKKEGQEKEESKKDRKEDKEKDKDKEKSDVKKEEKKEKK
# How it was run: as §1
# [5] = biological target: UCHL1 (UniProt P09936)
# Sequence of UCHL1 (P09936 whole entry, looked up): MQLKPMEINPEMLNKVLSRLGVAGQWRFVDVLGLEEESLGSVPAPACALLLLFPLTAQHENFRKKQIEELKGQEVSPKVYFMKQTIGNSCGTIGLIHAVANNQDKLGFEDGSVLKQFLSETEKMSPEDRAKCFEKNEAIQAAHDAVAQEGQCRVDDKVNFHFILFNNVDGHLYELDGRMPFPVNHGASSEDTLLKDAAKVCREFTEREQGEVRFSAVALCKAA
# How it was run: as §1
# [6] = biological target: T4, UCHL3 (UniProt P15374)
# T4 sequence (whole entry): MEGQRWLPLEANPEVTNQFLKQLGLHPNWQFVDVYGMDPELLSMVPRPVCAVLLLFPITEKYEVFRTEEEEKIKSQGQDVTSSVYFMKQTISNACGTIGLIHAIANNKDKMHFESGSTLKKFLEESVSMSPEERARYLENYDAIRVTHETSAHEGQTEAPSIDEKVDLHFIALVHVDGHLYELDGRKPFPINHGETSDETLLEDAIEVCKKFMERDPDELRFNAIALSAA
# How it was run: as §1
# [7] = biological target: T5, UCHL5 (UniProt Q9Y5K5)
# T5 sequence (whole entry): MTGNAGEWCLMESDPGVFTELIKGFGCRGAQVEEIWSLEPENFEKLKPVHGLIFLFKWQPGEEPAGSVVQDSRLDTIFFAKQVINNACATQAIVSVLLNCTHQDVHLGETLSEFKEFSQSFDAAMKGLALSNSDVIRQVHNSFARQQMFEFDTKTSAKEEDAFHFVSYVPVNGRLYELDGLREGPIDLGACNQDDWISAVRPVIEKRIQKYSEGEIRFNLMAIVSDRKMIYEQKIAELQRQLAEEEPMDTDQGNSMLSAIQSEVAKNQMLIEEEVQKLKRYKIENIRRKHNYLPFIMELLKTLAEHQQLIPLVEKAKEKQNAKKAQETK
# How it was run: as §1
# [8] = biological target: USP10 (UniProt Q14694)
# Sequence of USP10 (Q14694 whole entry): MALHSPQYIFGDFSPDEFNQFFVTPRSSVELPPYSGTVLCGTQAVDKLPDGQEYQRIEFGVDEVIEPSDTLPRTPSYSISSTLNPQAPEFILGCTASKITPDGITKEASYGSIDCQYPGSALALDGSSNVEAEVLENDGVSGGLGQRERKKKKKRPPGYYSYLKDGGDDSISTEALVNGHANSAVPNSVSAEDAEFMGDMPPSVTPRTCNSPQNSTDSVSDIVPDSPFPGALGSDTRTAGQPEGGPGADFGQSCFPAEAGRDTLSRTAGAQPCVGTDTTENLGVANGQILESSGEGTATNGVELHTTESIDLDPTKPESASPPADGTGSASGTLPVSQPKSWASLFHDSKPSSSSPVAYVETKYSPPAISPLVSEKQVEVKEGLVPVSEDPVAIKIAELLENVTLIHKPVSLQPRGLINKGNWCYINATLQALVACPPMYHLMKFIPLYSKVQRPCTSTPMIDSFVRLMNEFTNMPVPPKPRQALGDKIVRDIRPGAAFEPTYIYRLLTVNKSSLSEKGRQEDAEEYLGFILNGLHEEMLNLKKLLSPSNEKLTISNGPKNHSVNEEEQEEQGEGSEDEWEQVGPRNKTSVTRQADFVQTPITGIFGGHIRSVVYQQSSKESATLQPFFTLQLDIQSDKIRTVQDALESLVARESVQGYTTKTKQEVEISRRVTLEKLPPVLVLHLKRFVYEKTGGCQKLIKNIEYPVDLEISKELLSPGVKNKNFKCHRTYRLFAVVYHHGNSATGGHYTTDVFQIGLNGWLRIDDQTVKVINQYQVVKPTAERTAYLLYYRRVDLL
# How it was run: as §1
# [9] = biological target: T6, USP15 (UniProt Q9Y4E8)
# T6 sequence (whole entry): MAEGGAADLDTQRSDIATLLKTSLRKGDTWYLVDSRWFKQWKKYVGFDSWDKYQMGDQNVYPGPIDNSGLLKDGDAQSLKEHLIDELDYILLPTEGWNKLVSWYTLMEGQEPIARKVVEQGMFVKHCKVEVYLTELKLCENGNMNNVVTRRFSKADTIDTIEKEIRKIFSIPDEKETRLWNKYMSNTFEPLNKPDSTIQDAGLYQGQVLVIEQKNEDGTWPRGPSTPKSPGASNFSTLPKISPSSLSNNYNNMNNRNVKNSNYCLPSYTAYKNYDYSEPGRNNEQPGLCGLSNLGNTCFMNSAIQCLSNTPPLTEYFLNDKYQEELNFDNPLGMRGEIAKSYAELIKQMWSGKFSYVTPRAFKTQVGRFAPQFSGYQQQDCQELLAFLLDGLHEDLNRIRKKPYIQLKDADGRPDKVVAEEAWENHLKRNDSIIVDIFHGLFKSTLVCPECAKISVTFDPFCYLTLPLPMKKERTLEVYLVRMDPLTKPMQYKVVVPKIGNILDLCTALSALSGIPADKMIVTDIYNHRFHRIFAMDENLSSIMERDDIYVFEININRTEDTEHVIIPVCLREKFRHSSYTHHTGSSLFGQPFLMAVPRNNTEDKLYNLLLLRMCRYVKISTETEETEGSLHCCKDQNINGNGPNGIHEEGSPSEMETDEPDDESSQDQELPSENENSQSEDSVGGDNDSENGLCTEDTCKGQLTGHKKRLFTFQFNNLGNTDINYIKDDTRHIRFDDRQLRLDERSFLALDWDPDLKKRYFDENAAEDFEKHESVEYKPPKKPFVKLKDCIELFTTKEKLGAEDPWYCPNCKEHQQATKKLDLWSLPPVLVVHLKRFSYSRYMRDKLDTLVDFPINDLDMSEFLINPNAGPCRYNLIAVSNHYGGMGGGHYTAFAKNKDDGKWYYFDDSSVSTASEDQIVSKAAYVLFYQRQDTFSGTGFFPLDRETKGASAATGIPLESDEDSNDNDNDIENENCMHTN
# How it was run: as §1
# [10] = biological target: USP16 (UniProt Q9Y5T5)
# Sequence of USP16 (Q9Y5T5 whole entry, looked up): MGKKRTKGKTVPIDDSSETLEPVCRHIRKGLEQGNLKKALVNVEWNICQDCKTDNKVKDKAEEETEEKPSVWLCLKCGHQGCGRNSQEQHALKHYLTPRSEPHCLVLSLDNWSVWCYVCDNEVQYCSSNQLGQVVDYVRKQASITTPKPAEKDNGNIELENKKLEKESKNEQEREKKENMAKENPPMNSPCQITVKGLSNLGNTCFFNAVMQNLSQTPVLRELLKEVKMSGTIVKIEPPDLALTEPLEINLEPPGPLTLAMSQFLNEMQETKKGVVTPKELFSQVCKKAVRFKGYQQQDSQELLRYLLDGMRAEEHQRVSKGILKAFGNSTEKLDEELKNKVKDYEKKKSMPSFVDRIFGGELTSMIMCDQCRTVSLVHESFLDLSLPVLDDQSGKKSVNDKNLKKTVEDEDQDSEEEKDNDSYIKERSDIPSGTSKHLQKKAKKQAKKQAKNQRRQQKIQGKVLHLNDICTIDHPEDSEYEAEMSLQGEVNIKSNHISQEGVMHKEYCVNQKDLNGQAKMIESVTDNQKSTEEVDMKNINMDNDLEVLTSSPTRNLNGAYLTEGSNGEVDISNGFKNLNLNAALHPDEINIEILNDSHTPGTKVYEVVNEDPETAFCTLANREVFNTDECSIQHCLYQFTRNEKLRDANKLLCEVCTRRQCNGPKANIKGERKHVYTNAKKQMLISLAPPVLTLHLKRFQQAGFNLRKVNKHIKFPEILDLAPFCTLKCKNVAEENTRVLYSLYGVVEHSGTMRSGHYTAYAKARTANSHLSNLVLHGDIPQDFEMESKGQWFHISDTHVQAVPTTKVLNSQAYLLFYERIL
# How it was run: as §1
smiles,measurement,setting,value
Cc1cc(Cl)ccc1NC(=O)CCl,log2 ratio of Biotin-Ahx-Ub-VS probe labelling,[1],-0.0452
same,log2 ratio of Biotin-Ahx-Ub-VS probe labelling,[2],-0.649
same,log2 ratio of Biotin-Ahx-Ub-VS probe labelling,[3],0.192
same,log2 ratio of Biotin-Ahx-Ub-VS probe labelling,[4],0.0336
same,log2 ratio of Biotin-Ahx-Ub-VS probe labelling,[5],-1.46 (active)
same,log2 ratio of Biotin-Ahx-Ub-VS probe labelling,[6],0.0619
same,log2 ratio of Biotin-Ahx-Ub-VS probe labelling,[7],-0.109
same,log2 ratio of Biotin-Ahx-Ub-VS probe labelling,[8],-0.132
same,log2 ratio of Biotin-Ahx-Ub-VS probe labelling,[9],-0.218
same,log2 ratio of Biotin-Ahx-Ub-VS probe labelling,[10],-0.157
